Laboratory results as given in PubChem BioAssay (EPA / NIEHS).
Values joined by “and” are separate entries in the source; they are usually repeats but may differ in a detail not shown here. Equal entries are not always repeated. Active and inactive are the calls of the source. How the source made its calls: active means hit-call score of the fitted dose curve at least 0.9, where 1 is the maximum; inactive means score below 0.9.

What was measured:
[1] = read-out: Urokinase-type plasminogen activator receptor (uPAR), PLAUR (gene 5329); test: BSK_4H_uPAR: BioMAP Diversity Plus: 4H Assay for Urokinase-type plasminogen activator receptor (uPAR) Biomarker Activity (AID 2283030); settings: primary human endothelial cells (HUVEC); actives raise or lower the signal
Outline: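 Human umbilical vein endothelial cells in the 4H system, 24 h after chemical dosing. Cell-surface uPAR measured by ELISA, fitted in both directions versus DMSO; cytotoxicity checked by SRB total protein in parallel cultures.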

[2] = read-out: Vascular endothelial growth factor receptor 2 (Homo sapiens) (UniProt P35968); test: BSK_4H_VEGFRII: BioMAP Diversity Plus: 4H Assay for Vascular endothelial growth factor receptor 2 (VEGFR2) Biomarker Activity (AID 2283031); settings: primary human endothelial cells (HUVEC); actives raise or lower the signal;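 on AC50: cell-surface VEGFR2 protein level quantified by ELISA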
Outline: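 Primary human umbilical vein endothelial cells (4H system), 24 h exposure; cell-surface VEGFR2 measured by ELISA. Bidirectional fitting versus DMSO; cytotoxicity checked in parallel by SRB total-protein staining.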

[3] = read-out: Human Leukocyte Antigen - DR isotype (HLADR), HLA-DRA (gene 3122); test: BSK_BE3C_HLADR: BioMAP Diversity Plus: BE3C Assay for Human Leukocyte Antigen - DR isotype (HLADR) Biomarker Activity (AID 2283032); settings: primary human bronchial epithelial cells; actives raise or lower the signal
Outline: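 Signal came from an ELISA for HLA-DR in human bronchial epithelial primary cells harvested 24 h after treatment; gain- and loss-of-signal fitting used DMSO controls as reference.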

[4] = read-out: Vascular cell adhesion molecule 1 (VCAM1), VCAM1 (gene 7412); test: BSK_4H_VCAM1: BioMAP Diversity Plus: 4H Assay for Vascular cell adhesion molecule 1 (VCAM1) Biomarker Activity (AID 2283033); settings: primary human endothelial cells (HUVEC); actives raise or lower the signal
Outline: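 Endpoint derived from bidirectional fitting against DMSO controls of VCAM-1 ELISA signal in umbilical vein endothelial cells sampled at 24 h following treatment.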

[5] = read-out: Interferon-gamma inducible Protein 10 (IP10), CXCL10 (gene 3627); test: BSK_BE3C_IP10: BioMAP Diversity Plus: BE3C Assay for Interferon-gamma inducible Protein 10 (IP10) Biomarker Activity (AID 2283034); settings: primary human bronchial epithelial cells; actives raise or lower the signal
Outline: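 Using primary human bronchial epithelial cultures, the assay captures IP-10 by ELISA one day (24 h) after exposure. Parallel SRB staining of total protein flags overt cytotoxicity. Fits run bidirectionally relative to DMSO.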

[6] = read-out: Monokine induced gamma interferon (MIG), CXCL9 (gene 4283); test: BSK_BE3C_MIG: BioMAP Diversity Plus: BE3C Assay for Monokine induced gamma interferon (MIG) Biomarker Activity (AID 2283035); settings: primary human bronchial epithelial cells; actives raise or lower the signal
Outline: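 MIG level was determined by ELISA after 24 h chemical treatment of primary human bronchial epithelial cells. Values were fitted bidirectionally with DMSO as the negative control and activity baseline.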

[7] = read-out: Transforming growth factor beta 1 (TGFb1), TGFB1 (gene 7040); test: BSK_BE3C_TGFb1: BioMAP Diversity Plus: BE3C Assay for Transforming growth factor beta 1 (TGFb1) Biomarker Activity (AID 2283036); settings: primary human bronchial epithelial cells; actives raise or lower the signal
Outline: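 In this human primary bronchial epithelial system, an ELISA quantified TGF-b1 one day after dosing. Endpoint changes in either direction were fitted relative to DMSO.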

[8] = read-out: urokinase plasminogen activator (uPA), PLAU (gene 5328); test: BSK_BE3C_uPA: BioMAP Diversity Plus: BE3C Assay for urokinase plasminogen activator (uPA) Biomarker Activity (AID 2283038); settings: primary human bronchial epithelial cells; actives raise or lower the signal
Outline: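 Primary human bronchial epithelial cells, uPA measured by ELISA 24 h after dosing. Bidirectional change relative to DMSO; cytotoxicity checked in parallel cultures by sulforhodamine B total-protein staining.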

[9] = read-out: Urokinase-type plasminogen activator receptor (uPAR), PLAUR (gene 5329); test: BSK_BE3C_uPAR: BioMAP Diversity Plus: BE3C Assay for Urokinase-type plasminogen activator receptor (uPAR) Biomarker Activity (AID 2283039); settings: primary human bronchial epithelial cells; actives raise or lower the signal
Outline: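 A uPAR ELISA serves as the readout, taken 24 h after treating primary human bronchial epithelial cells. Responses in either direction are fitted against DMSO, which defines baseline activity.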

[10] = read-out: Plasminogen activator inhibitor-1 (PAI1), SERPINE1 (gene 5054); test: BSK_BE3C_PAI1: BioMAP Diversity Plus: BE3C Assay for Plasminogen activator inhibitor-1 (PAI1) Biomarker Activity (AID 2283037); settings: primary human bronchial epithelial cells; actives raise or lower the signal
Outline: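 PAI-1 biomarker levels in treated human bronchial epithelial cells are determined by ELISA at 24 h. Both increases and decreases relative to DMSO are fitted.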

Measured: AC50

Cc1ccc([N+](=O)[O-])cc1C
not listed: [10]
inactive: all other assays above

CCOP(=S)(NC(C)C)Oc1ccccc1C(=O)OC(C)C (centres undefined)
not listed: [10]
inactive: all other assays above

Cc1ccc(O)cc1C
not listed: [10]
inactive: all other assays above

CC(C)Nc1ccc(Nc2ccccc2)cc1
active: [1] 14.4 µM | [2] 8.12 µM | [3] 9.07 µM | [4] 10.1 µM | [5] 6.69 µM | [6] 20 µM | [7] 20 µM | [8] 20 µM
inactive: [9]

O=P1(N(CCCl)CCCl)NCCCO1 (centres undefined)
not listed: [8] | [10]
inactive: all other assays above

CCCCN(CCCC)N=O
not listed: [10]
inactive: all other assays above

OCC1CO1 (centres undefined)
not listed: [8]
inactive: all other assays above

CCOP(=S)(Oc1ccc([N+](=O)[O-])cc1)c1ccccc1 (centres undefined)
active: [4] 8.86 µM
not listed: [10]
inactive: all other assays above

C=CC(=O)OCC(CC)(COC(=O)C=C)COC(=O)C=C
active: [1] 4.07 µM | [2] 5.14 µM | [3] 3.18 µM | [4] 2.45 µM | [5] 4.45 µM | [6] 9.44 µM | [7] 6.86 µM | [8] 4.96 µM | [9] 7.24 µM

CCOP(=S)(OCC)SCS(=O)(=O)CC
not listed: [10]
inactive: all other assays above

O=C(O)C(F)(F)OC(F)(F)C(F)(F)OC(F)(F)F
not listed: [7] | [8]
inactive: all other assays above

O=P(Oc1ccccc1)(Oc1ccccc1)Oc1ccccc1
inactive: [2] | [6] | [7] | [9]
active: [1] 29.9 µM | [4] 26.8 µM | [5] 26.3 µM

CCOP(=S)(S)OCC
not listed: [8] | [10]
inactive: all other assays above

Cc1cccc(N)c1
not listed: [2]
inactive: all other assays above

O=S(=O)(F)C(F)(F)C(F)(F)C(F)(F)C(F)(F)C(F)(F)C(F)(F)C(F)(F)C(F)(F)F
not listed: [7]
inactive: all other assays above

CCOS(=O)(=O)OCC
not listed: [8] | [10]
inactive: all other assays above

CCC1(c2ccccc2)C(=O)N=C(O)NC1=O (centres undefined)
not listed: [8] | [10]
inactive: all other assays above

O=P(OCC(Br)CBr)(OCC(Br)CBr)OCC(Br)CBr (centres undefined)
active: [4] 3.69 µM
not listed: [8] | [10]
inactive: all other assays above

[N-]=[N+]=[N-]
not listed: [8] | [10]
inactive: all other assays above

CCOP(=S)(OCC)SCn1nnc2ccccc2c1=O
not listed: [8] | [10]
inactive: all other assays above

O=C(O)C=CC(F)(C(F)(F)F)C(F)(F)F
not listed: [7] | [8]
inactive: all other assays above

NC(=O)C(F)(F)C(F)(F)F
not listed: [7] | [8] | [10]
inactive: all other assays above

O=C(O)C(F)(OC(F)(F)C(F)(F)C(F)(F)F)C(F)(F)F (centres undefined)
not listed: [7] | [10]
inactive: all other assays above

CCOC(=O)c1ccccc1C(=O)OCC
not listed: [8] | [10]
inactive: all other assays above

CCCCc1ccccc1
not listed: [8] | [10]
inactive: all other assays above

CCOP(=S)(OCC)SCSc1ccc(Cl)cc1
active: [4] 6.58 µM
not listed: [8] | [10]
inactive: all other assays above

OCC(F)(F)OC(F)(F)C(F)(F)OC(F)(F)C(F)(F)OC(F)(F)CO
active: [3] 45.5 µM and 30 µM | [5] 44.9 µM and 35.8 µM
not listed: [7]
inactive: all other assays above

COP(=O)(CCC(=O)NCO)OC
not listed: [7]
inactive: all other assays above

c1ccc2c(c1)Nc1ccccc1S2
not listed: [8] | [10]
inactive: all other assays above

COP(=O)(O)OC
not listed: [8] | [10]
inactive: all other assays above

O=C(O)C(F)(F)OC(F)(F)C(F)(F)OC(F)(F)C(=O)O
not listed: [7]
inactive: all other assays above

OCC(F)(F)OC(F)(F)C(F)(F)OC(F)(F)CO
not listed: [7] | [8]
inactive: all other assays above

O=C(O)C(F)(F)C(F)(F)C(=O)O
not listed: [7] | [8] | [10]
inactive: all other assays above

COC(=O)C(F)(F)C(F)(F)OC(F)(C(F)(F)F)C(F)(F)OC(F)=C(F)F (centres undefined)
not listed: [7] | [8]
inactive: all other assays above

O=[N+]([O-])c1ccccc1
not listed: [2] | [8]
inactive: all other assays above

CC(O)C(F)(F)C(F)(F)F (centres undefined)
not listed: [7] | [10]
inactive: all other assays above

FC(F)(F)C(F)(C(F)(F)F)C(F)(F)C(F)(F)CC1CO1 (centres undefined)
not listed: [7] | [8] | [10]
inactive: all other assays above

CCNc1nc(Cl)nc(NC(C)(C)C)n1
not listed: [8] | [10]
inactive: all other assays above
